{
  "source": "paper PMC4336329",
  "about": "(PLoS ONE, 2015)",
  "note": "Out of some 310,000 compounds screened, about 14,000 (4.5%) showed an effect of 50% or more. Effects have a minus sign here. The sample holds strong results, similar compounds and a random draw of the others, so the mix is not that of the screen.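 Also: peak tail current of the secondary pulse compared with the same well before compound.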",
  "data": [
    {"molecular_target": "human ether-à-go-go-related gene (hERG) potassium channel (human, UniProt Q12809)", "sequence (Q12809 whole entry, looked up)": "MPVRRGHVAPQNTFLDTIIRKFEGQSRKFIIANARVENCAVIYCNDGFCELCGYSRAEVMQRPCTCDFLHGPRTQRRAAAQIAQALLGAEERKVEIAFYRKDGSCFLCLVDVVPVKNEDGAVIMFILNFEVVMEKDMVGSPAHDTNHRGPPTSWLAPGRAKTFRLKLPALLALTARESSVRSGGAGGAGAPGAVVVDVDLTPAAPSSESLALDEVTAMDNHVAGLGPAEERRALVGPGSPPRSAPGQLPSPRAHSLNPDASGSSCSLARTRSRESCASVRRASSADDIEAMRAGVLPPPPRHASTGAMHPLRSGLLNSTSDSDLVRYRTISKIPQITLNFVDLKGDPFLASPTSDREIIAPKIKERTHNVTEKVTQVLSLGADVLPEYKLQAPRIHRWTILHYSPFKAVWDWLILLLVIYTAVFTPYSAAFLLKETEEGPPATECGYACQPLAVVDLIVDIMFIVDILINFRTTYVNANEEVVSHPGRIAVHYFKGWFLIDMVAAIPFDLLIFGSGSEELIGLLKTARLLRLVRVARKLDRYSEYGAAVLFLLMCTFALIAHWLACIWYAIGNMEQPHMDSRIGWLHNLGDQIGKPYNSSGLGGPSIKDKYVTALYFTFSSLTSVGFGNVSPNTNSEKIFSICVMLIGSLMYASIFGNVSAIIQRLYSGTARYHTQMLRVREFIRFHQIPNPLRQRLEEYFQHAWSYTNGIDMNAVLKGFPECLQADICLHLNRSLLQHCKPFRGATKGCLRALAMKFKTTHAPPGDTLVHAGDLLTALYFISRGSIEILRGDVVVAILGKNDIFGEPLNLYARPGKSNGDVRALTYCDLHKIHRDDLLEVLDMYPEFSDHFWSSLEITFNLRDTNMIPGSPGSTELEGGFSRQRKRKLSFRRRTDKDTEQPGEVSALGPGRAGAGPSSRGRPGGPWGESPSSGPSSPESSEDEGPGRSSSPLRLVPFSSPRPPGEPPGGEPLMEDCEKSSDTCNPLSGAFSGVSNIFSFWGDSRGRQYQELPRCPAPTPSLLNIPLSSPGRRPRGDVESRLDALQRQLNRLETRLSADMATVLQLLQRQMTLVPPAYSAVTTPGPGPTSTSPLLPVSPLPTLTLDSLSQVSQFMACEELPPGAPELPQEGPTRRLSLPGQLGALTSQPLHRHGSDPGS", "assay": "primary screen, population patch clamp on CHO cells stably expressing hERG; higher = less effect of the substance", "units": {"hERG current change (%, negative = inhibition) at 10uM": "%"}, "values": [
      {"molecule": "O=C(CN1CCCN(S(=O)(=O)c2ccc(F)cc2)CC1)Nc1cccc(F)c1", "hERG current change (%, negative = inhibition) at 10uM": -50.3},
      {"molecule": "O=C(Cn1cnc2c(nnn2Cc2ccc(F)cc2)c1=O)NCc1ccco1", "hERG current change (%, negative = inhibition) at 10uM": -18.2},
      {"molecule": "CCNC(=O)/C=C/c1ccccc1[N+](=O)[O-]", "hERG current change (%, negative = inhibition) at 10uM": 8.82},
      {"molecule": "O=C(c1ccco1)N1CCN(C(c2ccccc2F)c2nnnn2Cc2cccs2)CC1", "note": "(centres unmarked)", "hERG current change (%, negative = inhibition) at 10uM": -51},
      {"molecule": "Cl.O=C1C2CCCN2C(=O)N1CCCN1CCN(c2cccc(Br)c2)CC1", "note": "(centres unmarked)", "hERG current change (%, negative = inhibition) at 10uM": -9.07},
      {"molecule": "CCN(CC)S(=O)(=O)c1cccc(-c2nnc(SCc3nc4ccccc4s3)o2)c1", "hERG current change (%, negative = inhibition) at 10uM": -3.82},
      {"molecule": "Cc1ccc(N2C(=O)CS(=O)(=O)CC2=O)cc1", "hERG current change (%, negative = inhibition) at 10uM": 22.9},
      {"molecule": "CC[C@H]1CN(C)C[C@@]2(C(=O)OC)Cc3c([nH]c4ccccc34)C(=O)C[C@@H]12", "hERG current change (%, negative = inhibition) at 10uM": 9.71},
      {"molecule": "O=C(NC(=S)Nc1ccccc1N1CCCC1)c1cccs1", "hERG current change (%, negative = inhibition) at 10uM": 7.27},
      {"molecule": "Cc1cccc(N(C)c2cc(C)nc3nc(C)nn23)c1", "hERG current change (%, negative = inhibition) at 10uM": -15.8},
      {"molecule": "CC(=O)Nc1ccc(NC(=O)CSc2nnc(-c3cccnc3)o2)cc1", "hERG current change (%, negative = inhibition) at 10uM": 7.42},
      {"molecule": "Cc1ccc(OCCCC(=O)Nc2cc(Cl)ccc2-n2cncn2)cc1", "hERG current change (%, negative = inhibition) at 10uM": -22.4},
      {"molecule": "CNC(C)Cc1ccccc1Sc1ccc(O)cc1.Cl", "note": "(centres unmarked)", "hERG current change (%, negative = inhibition) at 10uM": -66.7},
      {"molecule": "CC(=O)Nc1ccc(Nc2nc(-c3c(C)nc4ccccn34)cs2)cc1", "hERG current change (%, negative = inhibition) at 10uM": 18.4},
      {"molecule": "CCOc1cc(N2CCOCC2)c(OCC)cc1NC(=O)CN1C(=O)N(C)C2(CCCCC2)C1=O", "hERG current change (%, negative = inhibition) at 10uM": -23.5},
      {"molecule": "CCOC(=O)C1CCN(Cc2ccc(OCc3ccccc3)cc2)CC1.O=C(O)C(=O)O", "hERG current change (%, negative = inhibition) at 10uM": -62},
      {"molecule": "CCN(CC)CCn1c(NCc2ccccn2)nc2ccccc21.Cl", "hERG current change (%, negative = inhibition) at 10uM": -34.4},
      {"molecule": "CCC(=O)N1CCc2cc(S(=O)(=O)CCC(=O)NCCc3ccc(OC)c(OC)c3)ccc21", "hERG current change (%, negative = inhibition) at 10uM": -0.229},
      {"molecule": "CCCCCCCCCCOC(=O)Cn1c(COc2ccccc2C)[n+](C)c2ccccc21.[Cl-]", "hERG current change (%, negative = inhibition) at 10uM": -72.5},
      {"molecule": "CCS(=O)(=O)NCC(c1cccnc1)N1CCN(c2ccc(F)cc2)CC1", "note": "(centres unmarked)", "hERG current change (%, negative = inhibition) at 10uM": -7.91},
      {"molecule": "CC1CCc2nc3ccc(S(=O)(=O)N4CCC(C(=O)NCc5ccccc5Cl)CC4)cc3c(C(=O)O)c2C1", "note": "(centres unmarked)", "hERG current change (%, negative = inhibition) at 10uM": 7.04},
      {"molecule": "C#CCOCCOCCOCCNc1nc(N2CCN(C(=O)[C@H](CCC(=O)O)n3cc(C(N)Cc4ccc(O)cc4)nn3)CC2)nc(N2CCN(C(=O)[C@H](Cc3cc4ccccc4[nH]3)n3cc(C(N)[C@H](C)CC)nn3)CC2)n1.Cl", "note": "(some centres unmarked)", "hERG current change (%, negative = inhibition) at 10uM": 5.43},
      {"molecule": "CC(NC(=O)/C=C/c1ccco1)c1nc2ccccc2n1Cc1cccc(Cl)c1", "note": "(centres unmarked)", "hERG current change (%, negative = inhibition) at 10uM": -67.2},
      {"molecule": "CCN(CC)CCCN(C(=O)c1ccc(Br)cc1)c1nc(-c2ccc(OC)cc2)cs1.Cl", "hERG current change (%, negative = inhibition) at 10uM": -73.2},
      {"molecule": "COc1cc(NS(=O)(=O)c2ccc(NC(C)=O)cc2)ncn1", "hERG current change (%, negative = inhibition) at 10uM": 0.81},
      {"molecule": "CCc1nccn1CCC(=O)NC1CC(C)(C)Cc2c1cnn2-c1ccc(OC)cc1", "note": "(centres unmarked)", "hERG current change (%, negative = inhibition) at 10uM": -16.2},
      {"molecule": "COc1ccc2sc(-c3ccccc3OC)c(-c3ccc4c(c3)OCCO4)c2c1", "hERG current change (%, negative = inhibition) at 10uM": 17.2},
      {"molecule": "Cc1ccc(S(=O)(=O)c2cc3c(=O)n4ccccc4nc3n(Cc3ccco3)c2=N)cc1C", "hERG current change (%, negative = inhibition) at 10uM": -4.4},
      {"molecule": "COc1ccc2c(C(=O)c3ccc(C)cc3)n(Cc3ccc(C(N)=O)cc3)[n+]([O-])c2c1", "hERG current change (%, negative = inhibition) at 10uM": -12.5},
      {"molecule": "Cc1c(CN2CCC(n3nccc3NC(=O)c3cccc(F)c3)CC2)cnn1C", "hERG current change (%, negative = inhibition) at 10uM": 9},
      {"molecule": "Cc1ccc(N(Cc2ccccc2)C(=O)c2ccc(S(=O)(=O)N3CCOCC3)cc2)cc1", "hERG current change (%, negative = inhibition) at 10uM": -28.5},
      {"molecule": "C=CCn1c(SCC(=O)Nc2ccc3c(c2)CCC3)nnc1-c1cccs1", "hERG current change (%, negative = inhibition) at 10uM": -76.9},
      {"molecule": "CC(C)C[C@H](NC(=O)c1[nH]cnc1C(=O)N[C@@H](Cc1ccccc1)C(=O)OCc1ccccc1)C(=O)OCc1ccccc1", "hERG current change (%, negative = inhibition) at 10uM": 21.6},
      {"molecule": "Cc1cccc(C(=O)NCC(=O)N2CCN(S(=O)(=O)c3ccccc3)CC2)c1", "hERG current change (%, negative = inhibition) at 10uM": -10.8},
      {"molecule": "CCN(Cc1ccccc1)CC(O)COC(c1ccc(OC)cc1)c1ccc(OC)cc1", "note": "(centres unmarked)", "hERG current change (%, negative = inhibition) at 10uM": -75.1},
      {"molecule": "CC(C)(C)c1cc(C(=S)N2CCN(CCO)CC2)cc(C(C)(C)C)c1O", "hERG current change (%, negative = inhibition) at 10uM": -26.6},
      {"molecule": "CCc1cc(C(=O)N2CCN(c3ncc(C(F)(F)F)cc3Cl)CC2)sc1C", "hERG current change (%, negative = inhibition) at 10uM": -3.1},
      {"molecule": "Cc1ccc(NC(=S)N(CCCN2CCOCC2)Cc2ccco2)cc1", "hERG current change (%, negative = inhibition) at 10uM": 4.36},
      {"molecule": "Cc1cccc(NC(=O)CN2CCCCCC2)c1", "hERG current change (%, negative = inhibition) at 10uM": 7.69},
      {"molecule": "COc1ccc(OCCOCC(O)CN2CCOCC2)cc1.Cl", "note": "(centres unmarked)", "hERG current change (%, negative = inhibition) at 10uM": 4.55},
      {"molecule": "CCc1ccccc1OC[C@@H](O)CN[C@H]1CCCc2ccccc21.O=C(O)C(=O)O", "hERG current change (%, negative = inhibition) at 10uM": -24.7},
      {"molecule": "CC(=O)c1ccc(S(=O)(=O)N2CCN(CC(=O)NC(=O)NC3CCCCC3)CC2)cc1", "hERG current change (%, negative = inhibition) at 10uM": -16.8},
      {"molecule": "COC(=O)CNC(=O)c1c(-c2ccccc2Cl)noc1C", "hERG current change (%, negative = inhibition) at 10uM": -5.68},
      {"molecule": "Cc1cccc(NC(=O)Cn2cnc3c(cnn3-c3ccc(F)cc3)c2=O)c1C", "hERG current change (%, negative = inhibition) at 10uM": 2.99},
      {"molecule": "COc1nc(-c2ccccc2)ccc1-c1noc(C)n1", "hERG current change (%, negative = inhibition) at 10uM": -5.52},
      {"molecule": "N#Cc1cccnc1N1CCN(C(=O)c2cccc3c2C(=O)c2ccc(Cl)cc2S3(=O)=O)CC1", "hERG current change (%, negative = inhibition) at 10uM": -56.6},
      {"molecule": "C[n+]1ccn(CC(=O)c2ccc(Cl)cc2)c1.[Br-]", "hERG current change (%, negative = inhibition) at 10uM": -3.61},
      {"molecule": "Cc1ccc(NC(=O)NC(=O)CSc2nnc(-c3ccc(Cl)cc3Cl)n2N)c(C)c1", "hERG current change (%, negative = inhibition) at 10uM": -6.38},
      {"molecule": "CN(C)S(=O)(=O)c1cccc(NC(=O)COC(=O)C2CCN(C(=O)c3ccc(F)cc3)CC2)c1", "hERG current change (%, negative = inhibition) at 10uM": -50.8},
      {"molecule": "Cc1[nH]c(C)c(S(=O)(=O)N2CCN(c3cccc(C(F)(F)F)c3)CC2)c1C(=O)N1CCCCC1", "hERG current change (%, negative = inhibition) at 10uM": -1.72},
      {"molecule": "CCOc1ccc(CNS(=O)(=O)c2c(C)nc3scc(C)n3c2=O)cc1OC", "hERG current change (%, negative = inhibition) at 10uM": 8.99},
      {"molecule": "CN1CCN(C(c2ccccc2)c2ccc(Cl)cc2)CC1.Cl", "note": "(centres unmarked)", "hERG current change (%, negative = inhibition) at 10uM": -60.9},
      {"molecule": "O=[N+]([O-])c1ccc(/C=N/Nc2nc(-c3ccccc3)c3cc(Br)ccc3n2)o1", "hERG current change (%, negative = inhibition) at 10uM": -4.84},
      {"molecule": "COc1cc(C(=O)OCC(=O)Nc2ccc(SC(F)F)cc2)cc(OC)c1OC", "hERG current change (%, negative = inhibition) at 10uM": -55.7},
      {"molecule": "C#Cc1ccc(CN2CCN(Cc3ccsc3)C(CCO)C2)cc1", "note": "(centres unmarked)", "hERG current change (%, negative = inhibition) at 10uM": -34.6},
      {"molecule": "Cc1ccc2c(c1)sc(=NC(=O)C1CC1)n2C", "hERG current change (%, negative = inhibition) at 10uM": -4.01},
      {"molecule": "C(=N\\N1CCN(c2ccccn2)CC1)/c1ccccn1", "hERG current change (%, negative = inhibition) at 10uM": 13.5},
      {"molecule": "FC(F)(F)c1cccc(N2CCN(c3ccc4nnc(-c5ccccc5)n4n3)CC2)c1", "hERG current change (%, negative = inhibition) at 10uM": -4.4},
      {"molecule": "CCN1CCN(C2CCCCC2NS(=O)(=O)c2ccccc2)CC1", "note": "(centres unmarked)", "hERG current change (%, negative = inhibition) at 10uM": 11.7},
      {"molecule": "CCOc1cc(CNc2nn[nH]n2)ccc1OCC(=O)NC(C)(C)C", "hERG current change (%, negative = inhibition) at 10uM": 13.2},
      {"molecule": "O=C(Nc1ncccn1)C1=C(O)c2ccccc2S(=O)(=O)N1Cc1ccccc1", "hERG current change (%, negative = inhibition) at 10uM": 22.8},
      {"molecule": "Fc1c(F)c(C(F)(F)F)c(F)c(F)c1N/N=C\\c1cccs1", "hERG current change (%, negative = inhibition) at 10uM": 15.5}
    ]}
  ]
}
